Screening results deposited in PubChem BioAssay by Broad Institute.
IDE exosite inh: exo-site inhibitors of human IDE, primary screen, biochemical, fluorescence anisotropy, probe displacement; purified IDE, FL-6b probe fluorescence polarization; hits give low values; z-score at 20 µM; 6.3% of 17,000 active; AID 1259349, 2017;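 active = z-score of -3 or lower, meaning strong loss of probe binding signal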;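 note: His-tagged human IDE residues 42-1019 made in E. coli with 30 nM FL-6b probe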
Target sequence (P14735 42-1019 limits assumed): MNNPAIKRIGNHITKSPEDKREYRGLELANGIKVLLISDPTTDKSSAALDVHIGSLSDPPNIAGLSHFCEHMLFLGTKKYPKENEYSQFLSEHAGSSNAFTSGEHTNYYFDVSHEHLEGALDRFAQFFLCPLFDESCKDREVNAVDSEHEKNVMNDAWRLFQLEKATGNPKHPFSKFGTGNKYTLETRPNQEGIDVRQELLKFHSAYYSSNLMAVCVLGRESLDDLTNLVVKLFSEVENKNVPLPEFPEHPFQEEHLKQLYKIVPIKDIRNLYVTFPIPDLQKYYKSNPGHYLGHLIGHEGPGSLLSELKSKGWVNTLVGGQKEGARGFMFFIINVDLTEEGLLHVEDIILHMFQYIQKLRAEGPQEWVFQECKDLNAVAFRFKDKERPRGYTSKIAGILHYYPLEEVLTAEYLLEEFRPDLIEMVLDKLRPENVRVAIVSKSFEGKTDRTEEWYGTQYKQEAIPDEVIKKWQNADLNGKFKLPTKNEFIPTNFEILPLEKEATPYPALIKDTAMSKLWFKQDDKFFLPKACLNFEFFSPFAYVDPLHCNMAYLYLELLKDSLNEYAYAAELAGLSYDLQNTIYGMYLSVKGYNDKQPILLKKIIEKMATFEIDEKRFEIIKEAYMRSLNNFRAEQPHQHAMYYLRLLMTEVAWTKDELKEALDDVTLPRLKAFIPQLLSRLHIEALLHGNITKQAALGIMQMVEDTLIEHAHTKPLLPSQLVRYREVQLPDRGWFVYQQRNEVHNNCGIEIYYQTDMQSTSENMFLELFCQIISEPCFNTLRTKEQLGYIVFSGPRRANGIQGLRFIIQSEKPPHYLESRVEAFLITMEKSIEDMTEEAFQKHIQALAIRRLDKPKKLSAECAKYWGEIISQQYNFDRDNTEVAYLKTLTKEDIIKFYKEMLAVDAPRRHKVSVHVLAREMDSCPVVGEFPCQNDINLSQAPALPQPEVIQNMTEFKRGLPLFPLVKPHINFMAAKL
The depositor's hits bear a star; ! = a repeat was not active. Shown is part of a subset that was picked to be rich in hits.

SMILES	IDE exosite inh
COc1cccc(-c2ccc([C@H]3[C@H]4CN(C(=O)CN5CCOCC5)CC(=O)N4[C@H]3CO)cc2)c1	-2.97
COc1ccccc1-c1ccc([C@@H]2[C@H](CO)N3CCCCN(C(=O)c4cccnc4)C[C@@H]23)cc1	-4.09*
COc1ccc(-c2ccc([C@@H]3[C@H]4CN(CC5CCOCC5)CCCCN4[C@H]3CO)cc2)cc1	0.214
CC(=O)N1CCCCN2[C@H](CO)[C@H](c3ccc(-c4ccccc4)cc3)[C@H]2C1	-1.48
CC(C)C#Cc1ccc([C@H]2[C@H](CO)N3CCCCN(CC4CC4)C[C@@H]23)cc1	0.936
CC(C)CC#Cc1ccc([C@@H]2[C@H](CO)N3C(=O)CN(C(=O)Nc4cc(F)ccc4F)C[C@@H]23)cc1	-0.332
C[C@@H]1CN([C@@H](C)CO)S(=O)(=O)c2ccc(C#Cc3cccc(F)c3)cc2O[C@@H]1CN(C)S(=O)(=O)c1cn(C)cn1	0.391
Cc1ccc(-c2ccc([C@@H]3[C@H]4CN(C(=O)Nc5ccccc5)CCCCN4[C@H]3CO)cc2)cc1	0.844
N#C[C@H]1[C@H](c2ccc(-c3cccc(F)c3)cc2)[C@H](CO)N1C(=O)CN1CCOCC1	-2.05
O=C(C1CCC1)N1CC(=O)N2[C@H](C1)[C@H](c1ccc(-c3ccccc3F)cc1)[C@@H]2CO	-0.866
COCC(=O)N1CC(=O)N2[C@H](C1)[C@@H](c1ccc(-c3ccccc3F)cc1)[C@@H]2CO	-2.63
O=C(c1cnccn1)N1CC(=O)N2[C@H](CO)[C@H](c3ccc(/C=C/c4ccccc4)cc3)[C@@H]2C1	-5.34*
CCCNC(=O)N1CC(=O)N2[C@H](CO)[C@@H](c3ccc(C#Cc4cccc(F)c4)cc3)[C@H]2C1	-3.68*
O=C1CN(S(=O)(=O)Cc2ccccc2)C[C@@H]2[C@H](c3ccc(C#Cc4ccccc4)cc3)[C@H](CO)N12	-3.51*
O=C(c1ccccn1)N1CC(=O)N2[C@H](CO)[C@@H](c3ccc(C#Cc4ccccc4)cc3)[C@H]2C1	-9.37*
O=C(Cc1ccncc1)N1C[C@@H]2N[C@H](C1)C2c1ccc(/C=C/c2ccccc2)cc1 (stereo partly drawn)	-4.58*!
Cc1cccc(-c2ccc([C@@H]3[C@@H](CO)N4CCCCN(Cc5cncnc5)C[C@@H]34)cc2)c1	-6.65*
COc1ccc(-c2ccc([C@H]3[C@@H](CO)N4C(=O)CN(C(=O)C5CC5)C[C@@H]34)cc2)cc1	-0.0953
COc1cccc(-c2ccc([C@@H]3[C@H]4CN(C(=O)c5ccc(F)cc5)CCCCN4[C@H]3CO)cc2)c1	0.86
C[C@@H]1CN([C@@H](C)CO)C(=O)c2cc(NS(=O)(=O)c3ccc(Cl)cc3)ccc2O[C@@H](C)CCCCO[C@H]1CN(C)C(=O)CCCN(C)C	-0.0778
O=C(C1CCCC1)N1CC(=O)N2[C@H](CO)[C@H](c3ccc(C#CC4CCCC4)cc3)[C@@H]2C1	1.96
C/C=C/c1ccc([C@H]2[C@@H](C#N)N(C(=O)NC3CCCCC3)[C@H]2CO)cc1	-0.114
CCCC#Cc1ccc([C@H]2[C@H](C#N)N(C(=O)C3CC3)[C@H]2CO)cc1	1.27
COc1ccc(-c2ccc([C@H]3[C@H]4CN(S(=O)(=O)c5cccs5)CCCCN4[C@H]3CO)cc2)cc1	1.23
C[C@@H](NC(=O)C[C@@H]1CC[C@H]2[C@@H](COC[C@@H](O)CN2Cc2ccc(C(F)(F)F)cc2)O1)c1ccccc1	-0.0611
SMILES	IDE exosite inh
CCC(=O)NC[C@H]1[C@@H](c2ccccc2)[C@@H](CO)N1C(=O)C1CCC1	3.68
COc1cccc(-c2ccc([C@H]3[C@@H](CO)N4CCCCN(CC5CC5)C[C@H]34)cc2)c1	-5.14*
O=C(Nc1cccc(F)c1)N1CC(=O)N2[C@H](C1)[C@H](c1ccc(-c3ccc(F)cc3)cc1)[C@@H]2CO	2.92
CC(C)CC#Cc1ccc([C@H]2[C@@H](CO)N3C(=O)CN(C(=O)Nc4ccc(F)cc4)C[C@H]23)cc1	3.02
COCC#Cc1ccc([C@H]2[C@@H](CO)N3CCCCN(C(=O)NC4CCCC4)C[C@H]23)cc1	-0.344
COc1cccc(-c2ccc([C@H]3[C@H]4CN(C(=O)c5cccnc5)CC(=O)N4[C@H]3CO)cc2)c1	-0.649
COc1ccc(C#Cc2ccc([C@H]3[C@@H](CO)N4CCCCN(S(=O)(=O)c5ccccc5)C[C@@H]34)cc2)cc1	2.32
O=C(Nc1cccc(F)c1)N1CCCCN2[C@H](C1)[C@H](c1ccc(C#Cc3ccccc3)cc1)[C@@H]2CO	2.64
CCCNC(=O)c1cc2c(c(-c3cccc(-c4cc5ccccc5o4)c3)n1)[C@H](CCO)N(C(=O)NC(C)C)C2	1.38
O=C(C1CC1)N1CC(=O)N2[C@H](CO)[C@H](c3ccc(C#CC4CCCC4)cc3)[C@H]2C1	1.67
CC(C)C#Cc1ccc([C@H]2[C@@H](CO)N3C(=O)CN(C(=O)c4ccc5c(c4)OCO5)C[C@@H]23)cc1	-0.86
CCS(=O)(=O)N1CCCCN2[C@H](CO)[C@H](c3ccc(-c4cccc(C#N)c4)cc3)[C@@H]2C1	0.927
CCCC#Cc1ccc([C@H]2[C@H]3CN(C(=O)CN4CCOCC4)CC(=O)N3[C@H]2CO)cc1	4.63
COc1cccc(-c2ccc([C@@H]3[C@@H](CO)N4C(=O)CN(C(=O)c5cccnc5)C[C@H]34)cc2)c1	-1.31
O=C(Nc1ccc(F)cc1)N1[C@@H]2CNC[C@H]1C2c1ccc(-c2cccnc2)cc1 (stereo partly drawn)	-0.0593
O=C(Nc1ccccc1F)N1CCCCN2[C@H](CO)[C@@H](c3ccc(C4=CCCC4)cc3)[C@H]2C1	0.281
CC(C)NC(=O)N1CCCCN2[C@H](CO)[C@H](c3ccc(C#Cc4ccccc4F)cc3)[C@H]2C1	-4.49*
C[C@H](CO)N1C[C@H](C)[C@H](CN(C)C(=O)Nc2ccc(C(F)(F)F)cc2)OCCCC[C@H](C)Oc2ccc(NS(=O)(=O)c3cn(C)cn3)cc2C1=O	0.141
O=C(Cc1ccccn1)N1CC(=O)N2[C@H](CO)[C@@H](c3ccc(-c4ccccc4)cc3)[C@H]2C1	-0.404
OC[C@@H]1[C@@H](c2ccccc2)C2(CN(Cc3nccs3)C2)N1CC1CCOCC1	-0.299
CN(C)CC(=O)N1CCCCN2[C@H](CO)[C@H](c3ccc(/C=C/c4ccccc4)cc3)[C@@H]2C1	-7.72*
C[C@H](CO)N1C[C@H](C)[C@H](CN(C)C(=O)Nc2ccc(C(F)(F)F)cc2)Oc2ncc(C3=CCCC3)cc2C1=O	-2.11
O=C(C[C@@H]1CC[C@H]2NC[C@@H](O)COC[C@@H]2O1)NC1Cc2ccccc2C1	-0.106
Fc1cccc(-c2ccc(C3[C@H]4CNC[C@@H]3N4Cc3ccccn3)cc2)c1 (stereo partly drawn)	1.63
O=S(=O)(c1ccccc1F)N1CCCCN2[C@@H](CO)[C@H](c3ccc(-c4cccnc4)cc3)[C@@H]2C1	2.16
SMILES	IDE exosite inh
O=C(C1CCCCC1)N1CC(=O)N2[C@@H](CO)[C@H](c3ccc(-c4ccccc4F)cc3)[C@@H]2C1	-1.21
O=C(c1ccc(F)cc1)N1C[C@@H]2N[C@H](C1)C2c1ccc(-c2ccccc2F)cc1 (stereo partly drawn)	-4.11*!
CCCC#Cc1ccc([C@@H]2[C@H]3CN(C(=O)c4ccccn4)CC(=O)N3[C@H]2CO)cc1	2.66
CNC(=O)C[C@H]1CC[C@@H]2[C@H](COc3ccc(NS(=O)(=O)c4ccc(F)cc4)cc3C(=O)N2C)O1	-1.51
COc1cccc(-c2ccc(C3[C@@H]4CN(C(=O)C5CCCCC5)C[C@H]3N4)cc2)c1 (stereo partly drawn)	-0.312
COc1ccc(-c2ccc([C@H]3[C@@H](CO)N4C(=O)CN(C(=O)c5ccccn5)C[C@@H]34)cc2)cc1	-1.34
N#C[C@H]1[C@@H](c2ccccc2-c2ccc(F)cc2)[C@H](CO)N1C(=O)Cc1cccnc1	0.292
C[C@H]1CN([C@@H](C)CO)C(=O)c2cc(NS(C)(=O)=O)ccc2O[C@@H]1CN(C)C	1.31
